According to PubChem BioAssay (NCI):
The panel holds about 83,000 compounds, 20% with a hit somewhere; the sample as a whole holds those more often.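 Each cell line was grown in a 96-well plate and treated with one concentration of compound for 48 hours. Values below 10 were considered active.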 Values without a mark were called inactive. Active and inactive are the calls of the source.

Each compound was assayed on UACC-62 melanoma (assay: NCI-60 one-dose screen, 48 h (100 = growth as untreated, 0 = no growth, -100 = all killed)). Conditions: 10 µM unless noted.

SMILES | growth
Cn1cc(-c2cc3nc(-c4c[nH]c5ccc(Cl)cc45)cc(N)n3n2)c2ccccc21 | -70.9% (active)
CC1(C)CC[C@]2(C(=O)O)CC[C@]3(C)C(=CCC4[C@@]5(C)C[C@@H](O)[C@@H]6OC(c7ccco7)OC[C@@]6(C)C5CC[C@]43C)C2C1 (some centres undefined) | -7.05% (active)
COc1ccc(C2CC(c3ccc(S(=O)(=O)NCCNc4nc(Nc5ccc(F)cc5)nc(N(C)C)n4)cc3)=Nc3c(N)nc(N)nc3N2)cc1 (centres undefined) | 81.6%
O=C(Nc1ccccc1)N1CCN(c2cc(-c3cn(-c4ccccc4)nc3-c3cccc(O)c3)ccn2)CC1 | 50.4%
CNS(=O)(=O)c1ccc(Nc2ccc(C(F)(F)F)cc2)c(-c2cn(C)cn2)c1 | 37.1%
CCS(=O)(=O)N1CCCC(C(=O)Nc2nc3ccc(NC(=O)c4ccc(F)c(OC)c4F)cc3s2)C1 (centres undefined) | 58.2%
COc1ccc(CCC2c3c(cc4c(c3OC)OCO4)CCN2C)cc1 (centres undefined) | -95.7% (active)
Nc1nc(-c2ccccc2)c(N=Nc2ccc([N+](=O)[O-])cc2Cl)s1 | 57.8%
CN(C)c1nc(NCCNS(=O)(=O)c2ccc(C3=Nc4c(N)nc(N)nc4NC(c4ccccc4)C3)cc2)nc(Nc2ccc(F)cc2)n1 (centres undefined) | 55.9%
N/C(=N\c1nc2ccccc2s1)NC(=O)Nc1ccc(Cl)cc1Cl | -49.8% (active)
CCCCn1c(O)c(N=Nc2nc(-c3cc4ccccc4oc3=O)cs2)c2cc(Br)ccc21 | 93.5%
Cc1cccc(-c2nc(Nc3cccc(S(N)(=O)=O)c3)c3ccccc3n2)c1 | 49.9%
Cn1cc(-c2cc(N)n3nc(-c4cn(C)c5ccccc45)cc3n2)c2cc(Br)ccc21 | -59.7% (active)
COc1cc2c(c(OC)c1OC)C(=O)CC(c1cccc(NC(=O)c3cc(NC(=O)[C@H](C)N)ccc3Cl)c1)O2 (some centres undefined) | 34%
C#CCOc1cc(N(CC)CC)ccc1C(C(=O)NC(C)(C)C)N(C(=O)C1CCc2cc(F)ccc2O1)c1cc(C)cc(C)c1 (centres undefined) | 33.8%
Cc1ccc(C2=NN(c3nc(-c4cc5ccccc5oc4=O)cs3)C(c3ccc(C)cc3)C2)cc1 (centres undefined) | 91.2%
Cn1cc(-c2nc(N)nnc2-c2c[nH]c3ccc(F)cc23)c2cc(Br)cnc21 | 13.3%

The compounds below were run on LOX IMVI melanoma in the same assay as above. Conditions: 10 µM.

SMILES | growth
Brc1ccc(-c2n(Cc3ccc4ccccc4c3)c(-c3ccccc3)c(-c3ccccc3)[n+]2Cc2ccc3ccccc3c2)cc1 | -92.6% (active)
O=C1CCCc2cc(OCC(=O)N3CCCCC3)ccc2N1 | 97.1%
COc1cc2c3c(n(CCCN4CCC[C@@H]4CO)c(=O)c2cc1OC)-c1cc2c(cc1C3=O)OCO2 | -98.7% (active)
CC(=O)c1c(N)c(C#N)cn1-c1ccc(Cl)cc1Cl | 99.2%
Cc1ccc(C2CC(c3ccc(S(=O)(=O)NCCNc4nc(Nc5ccc(F)cc5)nc(N(C)C)n4)cc3)=Nc3c(N)nc(N)nc3N2)cc1 (centres undefined) | 6.81% (active)
Cc1ccc(C(=O)C(c2c[nH]c3ccccc23)c2c[nH]c3ccccc23)cc1 | -78.5% (active)
COc1cc(-c2nc3ccc(C)cc3[nH]2)ccc1OCc1nnc(-c2ccc(Br)cc2)o1 | 77.1%
Nc1nnc(-c2c[nH]c3ccc(Br)cc23)c(-c2c[nH]c3ncc(Br)cc23)n1 | 31.8%
Cc1ccc(-c2nc(C#N)c(S(=O)(=O)N3CCN(S(=O)(=O)c4ccc(Cl)cc4)CC3)o2)cc1 | 0.237% (active)
CCOC(=O)C1=C(N)N(c2ccccc2)C2=C(C(=O)CC(C)(C)C2)C1c1ccccc1Cl (centres undefined) | 85.4%
Cc1ccc(C(=O)NN2C(=O)/C(=C/C=C/c3ccc([N+](=O)[O-])o3)SC2=S)cc1 | -90.9% (active)
CCCS(=O)(=O)N1CCCC(C(=O)Nc2nc3ccc(NC(=O)c4ccc(F)c(OC)c4F)cc3s2)C1 (centres undefined) | 37.6%
O=C1CC(Sc2n[nH]c(-c3ccncc3)n2)C(=O)N1c1ccc(Br)cc1 (centres undefined) | 100%
COc1ccc(NC(=O)Nc2ccc(OCc3ccc(F)cc3)cc2)cc1 | 26.6%
COc1ccc(/C=C/c2nc3ccccc3n3c(-c4ccc(Cl)cc4)nnc23)cc1 | 88.5%
CC1(C)CC[C@]2(C(=O)O)CC[C@]3(C)C(=CCC4[C@@]5(C)C[C@@H](O)[C@@H]6OC(c7ccccc7Br)OC[C@@]6(C)C5CC[C@]43C)C2C1 (some centres undefined) | 13.5%
CC(=O)OCC1OC(OC2C(COC(C)=O)OC(n3cc(COc4ccc5ccc(=O)oc5c4)nn3)C(OC(C)=O)C2OC(C)=O)C(OC(C)=O)C(OC(C)=O)C1OC(C)=O (centres undefined) | 104%
COc1ccc(Cc2nn(CC(=O)N/N=C/c3ccc(F)cc3)c(=O)c3c(C)noc23)cc1 | 29.5%
O=C(c1ccccc1)C(c1c[nH]c2ccccc12)c1c[nH]c2ccccc12 | -48.4% (active)

SMILES | growth
N=C1N=C(SCc2nc3ccccc3[nH]2)NC(=O)/C1=C/c1ccc(Cl)cc1 | 91.3%
Cn1cc(-c2cc3nc(-c4c[nH]c5ccc(Cl)cc45)cc(N)n3n2)c2ccccc21 | -80.7% (active)
CC1(C)CC[C@]2(C(=O)O)CC[C@]3(C)C(=CCC4[C@@]5(C)C[C@@H](O)[C@@H]6OC(c7ccco7)OC[C@@]6(C)C5CC[C@]43C)C2C1 (some centres undefined) | 22.9%
COc1ccc(C2CC(c3ccc(S(=O)(=O)NCCNc4nc(Nc5ccc(F)cc5)nc(N(C)C)n4)cc3)=Nc3c(N)nc(N)nc3N2)cc1 (centres undefined) | 65.1%
O=C(Nc1ccccc1)N1CCN(c2cc(-c3cn(-c4ccccc4)nc3-c3cccc(O)c3)ccn2)CC1 | 69.1%
CNS(=O)(=O)c1ccc(Nc2ccc(C(F)(F)F)cc2)c(-c2cn(C)cn2)c1 | 43.1%
CCS(=O)(=O)N1CCCC(C(=O)Nc2nc3ccc(NC(=O)c4ccc(F)c(OC)c4F)cc3s2)C1 (centres undefined) | 67.6%
COc1ccc(CCC2c3c(cc4c(c3OC)OCO4)CCN2C)cc1 (centres undefined) | -100% (active)
Nc1nc(-c2ccccc2)c(N=Nc2ccc([N+](=O)[O-])cc2Cl)s1 | 98%
CN(C)c1nc(NCCNS(=O)(=O)c2ccc(C3=Nc4c(N)nc(N)nc4NC(c4ccccc4)C3)cc2)nc(Nc2ccc(F)cc2)n1 (centres undefined) | 3.29% (active)
N/C(=N\c1nc2ccccc2s1)NC(=O)Nc1ccc(Cl)cc1Cl | -96.8% (active)
CCCCn1c(O)c(N=Nc2nc(-c3cc4ccccc4oc3=O)cs2)c2cc(Br)ccc21 | 94.7%
Cc1cccc(-c2nc(Nc3cccc(S(N)(=O)=O)c3)c3ccccc3n2)c1 | 7.14% (active)
Cn1cc(-c2cc(N)n3nc(-c4cn(C)c5ccccc45)cc3n2)c2cc(Br)ccc21 | -85.3% (active)
COc1cc2c(c(OC)c1OC)C(=O)CC(c1cccc(NC(=O)c3cc(NC(=O)[C@H](C)N)ccc3Cl)c1)O2 (some centres undefined) | 15.7%
C#CCOc1cc(N(CC)CC)ccc1C(C(=O)NC(C)(C)C)N(C(=O)C1CCc2cc(F)ccc2O1)c1cc(C)cc(C)c1 (centres undefined) | 32.5%
Cc1ccc(C2=NN(c3nc(-c4cc5ccccc5oc4=O)cs3)C(c3ccc(C)cc3)C2)cc1 (centres undefined) | 91.2%
Cn1cc(-c2nc(N)nnc2-c2c[nH]c3ccc(F)cc23)c2cc(Br)cnc21 | 13.9%
